Measurements reported in ChEMBL document CHEMBL1201862, “PubChem BioAssay data set” (2004).
The whole screen tested about 400,000 compounds, of which about 2,100 (0.53%) were called active. Another 14% or so got no clear call; they are omitted. How the calls were made is not given here. Many of the other results were omitted from the sample, so actives are more common in it than they were.

These molecules were tested against Ataxin-2 (Homo sapiens) (UniProt Q99700) (assay: qHTS for Inhibitors of ATXN expression.).
Assay type: functional

Ataxin-2 (Homo sapiens), sequence (Q99700 whole entry): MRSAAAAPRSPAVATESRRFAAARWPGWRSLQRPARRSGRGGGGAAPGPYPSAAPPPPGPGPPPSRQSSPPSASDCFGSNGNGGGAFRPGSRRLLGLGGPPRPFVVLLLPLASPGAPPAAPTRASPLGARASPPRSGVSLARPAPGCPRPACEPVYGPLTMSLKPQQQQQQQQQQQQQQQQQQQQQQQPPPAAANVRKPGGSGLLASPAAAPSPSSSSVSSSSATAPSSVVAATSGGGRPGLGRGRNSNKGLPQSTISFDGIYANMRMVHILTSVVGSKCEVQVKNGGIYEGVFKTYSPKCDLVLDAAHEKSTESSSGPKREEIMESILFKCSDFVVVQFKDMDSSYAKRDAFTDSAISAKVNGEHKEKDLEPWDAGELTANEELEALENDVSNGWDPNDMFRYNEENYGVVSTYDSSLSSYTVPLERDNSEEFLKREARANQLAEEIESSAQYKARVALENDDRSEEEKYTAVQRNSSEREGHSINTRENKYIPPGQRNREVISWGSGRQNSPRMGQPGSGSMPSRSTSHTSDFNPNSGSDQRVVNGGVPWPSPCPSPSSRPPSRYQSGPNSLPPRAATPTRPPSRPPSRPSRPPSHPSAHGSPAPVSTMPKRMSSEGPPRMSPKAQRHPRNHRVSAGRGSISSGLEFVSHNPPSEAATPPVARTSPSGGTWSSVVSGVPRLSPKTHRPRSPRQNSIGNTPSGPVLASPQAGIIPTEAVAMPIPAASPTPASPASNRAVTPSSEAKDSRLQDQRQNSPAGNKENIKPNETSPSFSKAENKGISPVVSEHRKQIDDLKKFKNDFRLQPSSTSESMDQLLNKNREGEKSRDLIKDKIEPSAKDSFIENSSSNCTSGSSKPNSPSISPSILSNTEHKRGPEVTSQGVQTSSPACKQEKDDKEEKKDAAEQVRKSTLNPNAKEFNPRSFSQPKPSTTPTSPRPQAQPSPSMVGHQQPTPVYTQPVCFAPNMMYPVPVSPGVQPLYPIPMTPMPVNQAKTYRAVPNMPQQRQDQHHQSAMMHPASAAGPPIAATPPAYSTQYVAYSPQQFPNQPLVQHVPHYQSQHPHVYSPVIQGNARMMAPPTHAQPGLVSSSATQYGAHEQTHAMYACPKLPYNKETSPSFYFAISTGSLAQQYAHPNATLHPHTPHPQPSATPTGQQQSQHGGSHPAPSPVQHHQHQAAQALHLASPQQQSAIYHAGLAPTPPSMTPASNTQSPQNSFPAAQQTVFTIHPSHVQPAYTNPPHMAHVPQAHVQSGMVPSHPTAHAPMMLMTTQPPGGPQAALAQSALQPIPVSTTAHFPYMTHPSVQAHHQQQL

SMILES	Potency
O=C(NCc1ccco1)c1cc(NS(=O)(=O)c2cccc([N+](=O)[O-])c2)ccc1O	inactive
NNC(=O)c1oc2nc(-c3ccco3)cc(-c3ccco3)c2c1N	inactive
N=c1c(C(=O)NCC2CCCO2)cc2c(=O)n3ccccc3nc2n1C1CCCC1 (stereo not given)	inactive
CC(=O)c1ccc2noc(-c3ccc(C)cc3)c2c1	inactive
O=c1cc(-c2ccccc2)[nH]n1-c1ccc([N+](=O)[O-])cc1	20 µM (active)
Cc1cc(C)n2c(=O)c3ccc(Cl)cc3nc2c1C#N	inactive
Cc1c(N=C2N=C(NC(=O)c3ccc(F)cc3)c3ccccc32)c(=O)n(-c2ccccc2)n1C	inactive
CCN(CC)c1ccc(N)cc1	31.6 µM (active)
CCCCNC(=O)C[C@@H]1C[C@@]2(C(=O)OC)CCCCC=C2N(CCC2=CCCCC2)C1=O	39.8 µM (active)
N#Cc1cc2c(=O)n3ccccc3nc2n(Cc2ccco2)/c1=N/C(=O)c1ccco1	inactive
CCc1ccc(/C=C(/C#N)c2nc(-c3ccc(C)cc3)cs2)cc1	inactive
Oc1ccc(C[C@H]2CNCCN2CCc2cc(C(F)(F)F)cc(C(F)(F)F)c2)cc1	31.6 µM (active)
Cc1ccc(C(=O)Nc2c(C)cc(-c3ccccc3)oc2=O)cc1	inactive
CCc1ccc(C2c3c(-c4cc(C)ccc4O)n[nH]c3C(=O)N2Cc2cccnc2)cc1 (stereo not given)	39.8 µM (active)
CCNC(=O)c1cc2c(=O)n3cccc(C)c3nc2n(CCc2ccccc2)c1=N	inactive
COc1ccc(Nc2ccc3c(c2)=NC2(CCCCC2)[N+]=3[O-])cc1	20 µM (active)
Cc1cc(N2CCN(C)CC2)nc2ccc(NC(S)=NCCN3CCc4ccccc4C3)cc12	28.2 µM (active)
CNC(=O)c1sc(N2N=C3/C(=C\c4ccccc4)CCCC3C2c2ccccc2)nc1C (stereo not given)	inactive
CN(C)C(=O)CCc1ccc2c3c([nH]c2c1)[C@]1(CCC2CCCC2)[C@@H](C(=O)N2CCOCC2)C[C@H](CC(=O)NCCC2=CCCCC2)C(=O)N1CC3	35.5 µM (active)
O=C(CN1CCCC1)Nc1ccc(Br)cc1	inactive
CCCCCCc1cc2cc(C(=O)NC)c(=N)oc2cc1O	inactive
COc1ccccc1Nc1nn2c(=O)c3ccc(C(=O)NCCC4=CCCCC4)cc3nc2s1	6.31 µM (active)
CC(C)CC(N)c1csc(NC(=O)Nc2ccccc2Cc2ccccc2)n1 (stereo not given)	22.4 µM (active)
Cc1cc(NC(=O)/C(C#N)=C/c2ccc(-c3ccc(SC(F)F)cc3)o2)n(-c2ccccc2)n1	inactive
O=C1c2ccccc2-c2onc3ccc(Oc4ccccc4)c1c23	20 µM (active)
CCN(CC)S(=O)(=O)c1ccc(N2CCCC2)c(NC(=O)Cc2cc(OC)c(OC)c(OC)c2)c1	inactive
Cc1cccc(C2=NN(c3ccccc3)[C@@H](C(=O)N3CCOC3=O)[C@@H]2c2ccc(F)cc2)c1	inactive

SMILES	Potency
CC(=O)c1cn(-c2ccc(Cl)cc2)c(=O)n(Cc2ccc(F)cc2)c1=O	inactive
CC1=C(C(=O)N2CCCCCC2)CC(CC(=O)NCCCCc2ccccc2)C(=O)N1Cc1ccccc1 (stereo not given)	35.5 µM (active)
Cc1ccc(C(=O)OCC(=O)NCCc2ccc(F)cc2)cc1S(=O)(=O)N1CCOCC1	inactive
CCC(c1ccc(O)c(O)c1)C(CC)c1ccc(O)c(O)c1 (stereo not given)	31.6 µM (active)
Cc1cc(C)c2cc(N)c(Cl)nc2n1	inactive
CCOc1ccc(Nc2nc3c(S(=O)(=O)c4cccc(Cl)c4)nnn3c3ccsc23)cc1	inactive
Sc1nc(-c2ccccc2)cn1/N=C/c1ccccc1Br	inactive
C[N+]1(CN2C(=O)C3C4C=CC(C4)C3C2=O)CCCCC1 (stereo not given)	inactive
CCCOc1ccc(-c2nn(-c3ccccc3)cc2/C=C2\SC(N)=NC2=O)cc1	inactive
Cc1nnsc1C(=O)NNC(=O)Nc1ccccc1	inactive
Nc1[nH]cnc2c(C3OC(CO)C(O)C3O)cnc1-2 (stereo not given)	0.299 µM (active)
COCc1cc(C)nc2sc(C(=O)Nc3cccc(OC)c3)c(N)c12	inactive
Nc1cccc2c1C(=O)N(C(=O)c1ccc(Cl)c(S(=O)(=O)N3CCCCCC3)c1)C2=O	inactive
Cc1ccccc1C(=O)NNc1ncnc2c1cnn2C	inactive
COc1ccc2nc(O)c(C(=O)O)cc2c1	inactive
Nc1ccc(C(=O)NCc2ccccc2)cc1	inactive
CCc1ccc(-c2cn3nc(C)c(C)nc3n2)cc1	inactive
CC(=O)Nc1ccc(NC(=O)c2cc(=O)c3ccc(C)cc3o2)cc1	inactive
Cc1cccn2c(=O)c3cc(C#N)c(=O)n(CCCN4CCOCC4)c3nc12	inactive
O=C(N/N=C/c1ccc(N2CCOCC2)cc1)c1ccc(NS(=O)(=O)c2cccs2)cc1	inactive
O=C(OCc1nc(O)c2c(-c3ccccc3)csc2n1)c1cc(Cl)ccc1[N+](=O)[O-]	inactive
O=C(N/N=C/c1c(O)ccc2ccccc12)c1ccc(Br)o1	inactive
CC(C)Cn1c(N)c(C(=O)NCC2CCCO2)c2nc3ccccc3nc21 (stereo not given)	inactive
CNC(=O)COC(=O)c1c2c(nc3ccccc13)CCC2	inactive
CCOc1ccc(OCCOc2ccc(/C=C/C(=O)O)cc2OCC)cc1	inactive
CCN1C/C(=C/c2ccc(N3CCOCC3)cc2)C(=O)/C(=C/c2ccc(N3CCOCC3)cc2)C1	25.1 µM (active)
Cc1ccc(NC(=O)/C(C#N)=C/c2cc(C)n(-c3ccc(Br)cc3)c2C)cc1C	35.5 µM (active)

SMILES	Potency
Cn1nnnc1SCCCNCc1cc(Br)ccc1OCc1ccccc1F	25.1 µM (active)
CCOC(=O)c1c(N)sc(C(=O)Nc2ccccc2)c1C	inactive
O=C1CC(c2ccccc2Cl)=NN(c2ncnc3ccccc23)C1=O	inactive
O=C(N/N=C\c1c(O)ccc2ccccc12)c1ccc(S(=O)(=O)N2CCCCC2)cc1	inactive
NCCCCCCNS(=O)(=O)c1cccc2c(Cl)cccc12	39.8 µM (active)
Cc1ccc(-n2cc(CNCCCN3CCCC3=O)c(-c3ccc(F)cc3)n2)cc1	25.1 µM (active)
Cc1ccc(CSc2nnc(SCC(=O)N/N=C/c3c[nH]c4ccccc34)s2)cc1	5.97 µM (active)
COc1ccc(/C=C2/SC(=S)N(CCCC(=O)N3CCN(C)CC3)C2=O)cc1	17.8 µM (active)
Cc1nc(COc2ccccc2Cl)sc1-c1ccnc(N)n1	inactive
O=C(CCc1ccccc1)NC(=S)Nc1ccccc1Br	inactive
COc1ccccc1CCC(=O)NNC(=O)Cn1nc(C)cc1C	inactive
Cc1ccc(S(=O)(=O)N(CCCO)CC(O)CON=C2c3ccccc3-c3ccccc32)cc1 (stereo not given)	20 µM (active)
Cc1ccc2nc3c(cc(C(=O)NCC4CCCO4)c(=N)n3CC3CCCO3)c(=O)n2c1 (stereo not given)	inactive
COc1ccc(NC(=O)CN2CCN(c3ccccc3)CC2)cc1	inactive
Cc1cccc(NC(=O)c2sc3nc4c(c(-c5ccco5)c3c2N)CCC4)c1	inactive
COc1ccc(C2C=C(c3ccccc3)Nc3nc(CCCO)nn32)cc1 (stereo not given)	inactive
CCOC(=O)Cn1nc(C)c(NC(=O)COc2ccc([N+](=O)[O-])c(C)c2)c1C	inactive
COc1ccc(-c2cc3ccc(O)c(CN4CCOCC4)c3oc2=O)cc1OC	inactive
CC(=O)c1ccc(S(=O)(=O)NCCC(=O)N2CCN(c3ccccn3)CC2)cc1	inactive
O[C@@H]1[C@@H]2c3cc4c(cc3CN3CCC(=C[C@@H]1O)[C@H]23)OCO4	6.31 µM (active)
CC1(C)CCCN(C(=O)c2ccc3c(c2NCCO)C(=O)c2ccccc2C3=O)C1	20 µM (active)
C[C@]12CCCC[C@@H]1CC[C@@H]1[C@@H]2CC[C@@]2(C)[C@H]1CC[C@@]2(O)CNCCO	inactive
Cc1cc(Nc2cccc(Cl)c2)nc2ccc(NC(=O)c3cncc(Br)c3)cc12	inactive
CCNc1nc(-c2sc(NC(=O)C(C)(C)C)nc2C)c(-n2cc(-c3ccccc3)nn2)s1	15.8 µM (active)
Clc1ccccc1C1=CC(c2ccco2)n2ncnc2N1 (stereo not given)	inactive
CCN(CC)CCn1c(-c2ccccc2)cs/c1=N\c1ccccc1	15.8 µM (active)
Cc1cc(C)n2nc(C(=O)OCC(=O)NC3CCS(=O)(=O)C3)nc2n1 (stereo not given)	inactive

SMILES	Potency
CCc1cccc2sc(N3CCN(C(=O)c4ccc([N+](=O)[O-])o4)CC3)nc12	39.8 µM (active)
C=CCn1c(SCc2cccc(F)c2)nc2cc(C(=O)N3CCC(C(N)=O)CC3)ccc2c1=O	inactive
COc1ccc(OCC(O)CNC(=O)c2c(-c3ccccc3)noc2C)cc1 (stereo not given)	inactive
Oc1c(Cl)cc(Cl)cc1/C=N/c1nc(-c2ccc(Cl)cc2)cs1	inactive
CCCCN(CC)CCNC(=O)c1cc2c(-c3ccc(Cl)cc3)nn(C)c2s1	39.8 µM (active)
CN1CCN(S(=O)(=O)c2ccc(NC(=O)COc3ccccc3)cc2)CC1	inactive
CSc1nsc(SCC(=O)NCc2ccc(C)cc2)n1	inactive
O=C(O)c1ccc(CN2C(=O)c3cccc4c([N+](=O)[O-])ccc(c34)C2=O)cc1	inactive
N#Cc1ccccc1NC(=O)CSc1nc(-c2ccccc2)cc(C(F)(F)F)c1C#N	inactive
CCOC(=O)c1nnn(-c2nonc2N)c1-c1ccc(Br)cc1	inactive
CC(=O)Nc1ccc(NC(=O)C(C)OC(=O)CCSc2ccccc2Cl)cc1 (stereo not given)	inactive
O=C(O)c1ccc2nc(-c3ccco3)c(-c3ccco3)nc2c1	inactive
CCc1ccc(/C(C)=N/NC(=O)c2ccc(-n3cnnn3)cc2)cc1	inactive
COc1ccc(-n2nc3c(N4CCCC(C(=O)NCc5ccc(C)cc5)C4)nnc(C)c3c2C)cc1 (stereo not given)	17.8 µM (active)
O=c1ccc2ccc(O)cc2o1	inactive
O=C(CCl)Nc1ccc2c(c1)OCO2	22.4 µM (active)
COc1ccc(/C=C(\C)C(=O)c2c(C)cc(C)nc2O)cc1	inactive
Cc1ccc(/C=N/Nc2nc3ccccc3s2)o1	inactive
CC1=C(C(=O)N2CCCC(C(=O)c3cccc(C(F)(F)F)c3)C2)OCCO1 (stereo not given)	inactive
Cc1ccc(Cn2c(CN3CCC(C(=O)NCc4cccnc4)CC3)cc3ccccc32)cc1	35.5 µM (active)
COc1ccc2cc(/C=N/NC(=O)CN(c3ccccc3C)S(=O)(=O)c3ccccc3)c(Cl)nc2c1	inactive
CC(NC(=O)OCc1ccccc1)C(=O)Oc1cc2oc(=O)cc(-c3ccccc3)c2cc1Cl (stereo not given)	inactive
O=C1c2cccc(NCCCNCCO)c2C(=O)c2cccc(NCCCNCCO)c21	15 µM (active)
CC(=O)c1ccc(F)c(-c2cc(C)cc3c2OC(CNC(=O)c2csc(C)n2)C3)c1 (stereo not given)	inactive
